Assay [1] concerns Epidermal growth factor receptor (Homo sapiens), P00533 [T790M]. To be noted: at 1 µM.
Assay [2] deals with Epidermal growth factor receptor (Homo sapiens), P00533 [L858R,T790M]. The conditions noted are these: at 0.1 µM.
For assay [3] the test system is unchanged. To be noted: at 1 µM.
The target of assay [4] is Ephrin type-A receptor 2 (Homo sapiens) (UniProt P29317). The conditions noted are these: at 0.1 µM.
Assay [5] has the same target. The conditions noted are these: at 1 µM.
Assay [6] addresses T1, Ephrin type-A receptor 3 (Homo sapiens) (UniProt P29320).
T1 sequence (whole entry): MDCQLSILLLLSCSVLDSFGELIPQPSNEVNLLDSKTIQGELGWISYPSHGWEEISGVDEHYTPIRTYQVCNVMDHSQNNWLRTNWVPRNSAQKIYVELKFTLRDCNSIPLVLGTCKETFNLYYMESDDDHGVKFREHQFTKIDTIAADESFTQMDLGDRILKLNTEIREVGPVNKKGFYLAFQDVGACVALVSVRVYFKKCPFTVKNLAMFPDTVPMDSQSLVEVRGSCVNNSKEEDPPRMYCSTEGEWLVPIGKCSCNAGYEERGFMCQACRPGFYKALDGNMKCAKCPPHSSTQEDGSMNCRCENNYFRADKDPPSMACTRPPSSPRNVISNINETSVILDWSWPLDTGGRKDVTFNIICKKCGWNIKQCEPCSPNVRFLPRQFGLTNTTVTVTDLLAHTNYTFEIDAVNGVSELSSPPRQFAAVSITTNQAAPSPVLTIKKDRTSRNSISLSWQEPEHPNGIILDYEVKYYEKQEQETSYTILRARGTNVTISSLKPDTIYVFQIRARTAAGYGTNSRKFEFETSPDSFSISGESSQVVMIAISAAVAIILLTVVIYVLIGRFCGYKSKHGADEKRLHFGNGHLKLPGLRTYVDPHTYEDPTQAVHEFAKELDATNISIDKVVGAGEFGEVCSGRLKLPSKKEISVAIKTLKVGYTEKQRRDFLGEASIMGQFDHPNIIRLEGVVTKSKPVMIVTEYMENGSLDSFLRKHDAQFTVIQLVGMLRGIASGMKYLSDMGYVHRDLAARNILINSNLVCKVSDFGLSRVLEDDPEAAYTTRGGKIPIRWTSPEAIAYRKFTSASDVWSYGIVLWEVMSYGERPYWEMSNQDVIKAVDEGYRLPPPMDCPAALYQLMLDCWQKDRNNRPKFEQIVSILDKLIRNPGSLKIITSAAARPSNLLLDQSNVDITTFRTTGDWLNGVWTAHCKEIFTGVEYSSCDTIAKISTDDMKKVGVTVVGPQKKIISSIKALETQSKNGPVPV
The conditions noted are these: at 0.1 µM.

Assay [7] deals with T1, Ephrin type-A receptor 3 (Homo sapiens). To be noted: at 1 µM.
In assay [8] the target is Ephrin type-A receptor 4 (Homo sapiens) (UniProt P54764). To be noted: at 0.1 µM.
Assay [9] shares this target. To be noted: at 1 µM.
Assay [10] deals with T2, Ephrin type-B receptor 2 (Homo sapiens) (UniProt P29323).
T2 sequence (whole entry): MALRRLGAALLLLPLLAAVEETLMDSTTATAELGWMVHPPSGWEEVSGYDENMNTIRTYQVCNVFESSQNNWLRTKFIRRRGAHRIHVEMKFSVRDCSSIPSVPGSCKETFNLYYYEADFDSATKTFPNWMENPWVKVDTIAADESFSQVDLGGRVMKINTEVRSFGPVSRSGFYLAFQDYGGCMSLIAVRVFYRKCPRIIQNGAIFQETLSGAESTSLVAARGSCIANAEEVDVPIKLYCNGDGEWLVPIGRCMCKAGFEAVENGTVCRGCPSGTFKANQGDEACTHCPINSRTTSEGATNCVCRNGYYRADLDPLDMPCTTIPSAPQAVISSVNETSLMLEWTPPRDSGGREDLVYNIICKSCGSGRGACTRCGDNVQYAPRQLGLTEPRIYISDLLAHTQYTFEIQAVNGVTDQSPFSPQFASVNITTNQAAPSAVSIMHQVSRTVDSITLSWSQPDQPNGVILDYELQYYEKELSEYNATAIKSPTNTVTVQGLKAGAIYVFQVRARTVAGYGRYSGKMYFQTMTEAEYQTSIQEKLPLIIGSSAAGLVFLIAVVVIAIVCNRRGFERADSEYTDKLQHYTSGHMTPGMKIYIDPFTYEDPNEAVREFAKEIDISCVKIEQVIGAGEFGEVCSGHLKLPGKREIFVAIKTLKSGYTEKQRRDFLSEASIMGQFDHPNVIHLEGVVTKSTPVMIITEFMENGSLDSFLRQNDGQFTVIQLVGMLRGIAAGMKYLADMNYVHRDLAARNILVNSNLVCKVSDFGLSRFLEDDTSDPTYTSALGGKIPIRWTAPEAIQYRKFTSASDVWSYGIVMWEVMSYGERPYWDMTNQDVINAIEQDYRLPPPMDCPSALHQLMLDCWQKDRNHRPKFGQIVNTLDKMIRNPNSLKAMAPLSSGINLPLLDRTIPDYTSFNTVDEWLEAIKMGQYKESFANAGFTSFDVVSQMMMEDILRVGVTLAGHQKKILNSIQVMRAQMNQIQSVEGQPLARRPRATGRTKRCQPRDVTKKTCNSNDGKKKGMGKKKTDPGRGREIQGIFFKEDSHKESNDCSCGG
The conditions noted are these: at 0.1 µM.

The target of assay [11] is T2, Ephrin type-B receptor 2 (Homo sapiens). The conditions noted are these: at 1 µM.
Assay [12] concerns the target T3, Ephrin type-B receptor 3 (Homo sapiens) (UniProt P54753).
T3 sequence (whole entry): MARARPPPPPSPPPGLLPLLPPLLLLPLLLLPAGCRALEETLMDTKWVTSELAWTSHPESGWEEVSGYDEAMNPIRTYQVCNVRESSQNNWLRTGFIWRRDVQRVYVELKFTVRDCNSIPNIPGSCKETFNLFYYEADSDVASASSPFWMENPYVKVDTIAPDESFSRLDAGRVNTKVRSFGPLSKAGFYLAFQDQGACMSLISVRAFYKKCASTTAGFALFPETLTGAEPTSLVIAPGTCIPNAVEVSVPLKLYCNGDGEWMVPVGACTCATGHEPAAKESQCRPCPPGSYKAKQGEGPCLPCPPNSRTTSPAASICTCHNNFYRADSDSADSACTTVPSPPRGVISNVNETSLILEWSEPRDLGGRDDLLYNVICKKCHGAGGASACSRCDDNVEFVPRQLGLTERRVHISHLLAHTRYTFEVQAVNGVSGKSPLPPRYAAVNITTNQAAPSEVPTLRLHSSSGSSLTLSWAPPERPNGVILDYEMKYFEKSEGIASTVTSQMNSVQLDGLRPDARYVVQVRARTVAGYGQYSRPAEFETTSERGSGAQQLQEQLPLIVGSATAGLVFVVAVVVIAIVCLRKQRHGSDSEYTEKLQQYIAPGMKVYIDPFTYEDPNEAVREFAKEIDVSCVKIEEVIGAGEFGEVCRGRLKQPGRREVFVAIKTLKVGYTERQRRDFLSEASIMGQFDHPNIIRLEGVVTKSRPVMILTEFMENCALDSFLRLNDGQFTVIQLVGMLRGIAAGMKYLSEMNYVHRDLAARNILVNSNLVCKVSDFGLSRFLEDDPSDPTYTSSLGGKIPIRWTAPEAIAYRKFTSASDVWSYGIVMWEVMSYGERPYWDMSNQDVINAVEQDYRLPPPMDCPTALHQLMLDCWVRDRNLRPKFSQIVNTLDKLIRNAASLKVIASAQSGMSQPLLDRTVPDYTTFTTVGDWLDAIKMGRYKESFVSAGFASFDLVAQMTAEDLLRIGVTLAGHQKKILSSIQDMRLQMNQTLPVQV
The conditions noted are these: at 0.1 µM.

Assay [13] deals with T3, Ephrin type-B receptor 3 (Homo sapiens). To be noted: at 1 µM.
Assay [14] has as its target T4, Ephrin type-B receptor 4 (Homo sapiens) (UniProt P54760).
T4 sequence (whole entry): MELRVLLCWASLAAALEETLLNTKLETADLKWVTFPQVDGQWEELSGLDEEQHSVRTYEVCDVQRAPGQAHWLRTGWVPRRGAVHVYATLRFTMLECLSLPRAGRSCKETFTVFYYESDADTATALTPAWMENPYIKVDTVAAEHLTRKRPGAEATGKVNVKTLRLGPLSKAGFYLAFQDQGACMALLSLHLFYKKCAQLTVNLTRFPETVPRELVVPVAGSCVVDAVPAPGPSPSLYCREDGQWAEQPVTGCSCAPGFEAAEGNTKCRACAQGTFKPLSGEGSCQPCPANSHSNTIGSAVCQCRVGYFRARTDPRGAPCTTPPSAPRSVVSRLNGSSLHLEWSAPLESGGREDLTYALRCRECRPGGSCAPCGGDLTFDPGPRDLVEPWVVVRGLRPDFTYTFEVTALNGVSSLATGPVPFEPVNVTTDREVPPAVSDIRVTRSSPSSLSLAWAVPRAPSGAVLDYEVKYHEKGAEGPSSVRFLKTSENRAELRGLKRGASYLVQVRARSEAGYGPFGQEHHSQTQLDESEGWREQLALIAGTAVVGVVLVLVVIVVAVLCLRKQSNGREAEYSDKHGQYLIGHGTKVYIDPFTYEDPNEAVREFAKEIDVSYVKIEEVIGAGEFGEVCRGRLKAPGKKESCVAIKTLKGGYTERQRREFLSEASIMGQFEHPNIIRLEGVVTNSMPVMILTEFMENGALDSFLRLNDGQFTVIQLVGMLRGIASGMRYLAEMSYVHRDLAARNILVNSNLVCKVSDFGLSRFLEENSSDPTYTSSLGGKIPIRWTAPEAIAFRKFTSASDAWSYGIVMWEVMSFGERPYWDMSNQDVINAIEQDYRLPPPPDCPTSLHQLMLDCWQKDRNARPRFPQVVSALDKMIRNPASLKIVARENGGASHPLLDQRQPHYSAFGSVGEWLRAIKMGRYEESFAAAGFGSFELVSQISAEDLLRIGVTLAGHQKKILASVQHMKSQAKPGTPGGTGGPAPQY
To be noted: at 0.1 µM.

In assay [15] the target is T4, Ephrin type-B receptor 4 (Homo sapiens). The conditions noted are these: at 1 µM.
The target in assay [16] is Receptor tyrosine-protein kinase erbB-2 (Homo sapiens) (UniProt P04626). The conditions noted are these: at 0.1 µM.
Assay [17] has the same target. The conditions noted are these: at 1 µM.
Assay [18] has as its target Receptor tyrosine-protein kinase erbB-4 (Homo sapiens) (UniProt Q15303). To be noted: at 0.1 µM.
Assay [19] shares this target. To be noted: at 1 µM.
Assay [20] concerns the target Tyrosine-protein kinase Fer (Homo sapiens) (UniProt P16591). To be noted: at 0.1 µM.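 Also: reported figures are averaged percent inhibition of FER.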

Chain of Receptor tyrosine-protein kinase erbB-4 (Homo sapiens) (Q15303 whole entry): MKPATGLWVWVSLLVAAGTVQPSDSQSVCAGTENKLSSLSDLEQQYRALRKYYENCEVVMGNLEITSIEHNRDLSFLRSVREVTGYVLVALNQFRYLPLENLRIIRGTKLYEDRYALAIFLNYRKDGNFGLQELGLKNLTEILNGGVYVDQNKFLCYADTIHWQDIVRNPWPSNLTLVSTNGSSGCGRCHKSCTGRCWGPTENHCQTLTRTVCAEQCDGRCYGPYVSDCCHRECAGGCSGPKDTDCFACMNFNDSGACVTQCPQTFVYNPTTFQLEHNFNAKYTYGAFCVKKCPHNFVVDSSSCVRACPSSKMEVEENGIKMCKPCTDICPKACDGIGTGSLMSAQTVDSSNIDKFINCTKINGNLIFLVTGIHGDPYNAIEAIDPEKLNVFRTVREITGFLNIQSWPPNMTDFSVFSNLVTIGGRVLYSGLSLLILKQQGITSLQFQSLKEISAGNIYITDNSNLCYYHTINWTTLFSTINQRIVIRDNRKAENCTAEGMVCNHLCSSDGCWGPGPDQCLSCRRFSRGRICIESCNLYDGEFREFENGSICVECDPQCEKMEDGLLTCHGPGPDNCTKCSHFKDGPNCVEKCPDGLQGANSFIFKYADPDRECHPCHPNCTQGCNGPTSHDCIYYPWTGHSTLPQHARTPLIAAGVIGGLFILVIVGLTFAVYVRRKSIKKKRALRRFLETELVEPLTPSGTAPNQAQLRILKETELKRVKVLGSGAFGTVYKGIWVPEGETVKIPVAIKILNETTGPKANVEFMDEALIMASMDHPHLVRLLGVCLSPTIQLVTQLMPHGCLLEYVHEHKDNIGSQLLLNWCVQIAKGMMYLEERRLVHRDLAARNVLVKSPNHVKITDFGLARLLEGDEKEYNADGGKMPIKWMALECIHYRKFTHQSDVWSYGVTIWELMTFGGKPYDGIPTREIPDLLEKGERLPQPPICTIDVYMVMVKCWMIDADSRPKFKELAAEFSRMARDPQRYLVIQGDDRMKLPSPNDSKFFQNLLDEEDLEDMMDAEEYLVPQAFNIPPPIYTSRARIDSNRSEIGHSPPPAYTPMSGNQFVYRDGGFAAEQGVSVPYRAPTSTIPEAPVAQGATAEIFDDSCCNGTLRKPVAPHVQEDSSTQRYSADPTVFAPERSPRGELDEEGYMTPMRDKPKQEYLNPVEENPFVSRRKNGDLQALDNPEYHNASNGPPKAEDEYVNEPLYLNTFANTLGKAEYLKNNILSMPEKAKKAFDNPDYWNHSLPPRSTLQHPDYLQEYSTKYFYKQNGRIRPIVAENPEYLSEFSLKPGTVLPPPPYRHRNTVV
Chain of Epidermal growth factor receptor (Homo sapiens), P00533 [T790M] (P00533 whole entry T790M): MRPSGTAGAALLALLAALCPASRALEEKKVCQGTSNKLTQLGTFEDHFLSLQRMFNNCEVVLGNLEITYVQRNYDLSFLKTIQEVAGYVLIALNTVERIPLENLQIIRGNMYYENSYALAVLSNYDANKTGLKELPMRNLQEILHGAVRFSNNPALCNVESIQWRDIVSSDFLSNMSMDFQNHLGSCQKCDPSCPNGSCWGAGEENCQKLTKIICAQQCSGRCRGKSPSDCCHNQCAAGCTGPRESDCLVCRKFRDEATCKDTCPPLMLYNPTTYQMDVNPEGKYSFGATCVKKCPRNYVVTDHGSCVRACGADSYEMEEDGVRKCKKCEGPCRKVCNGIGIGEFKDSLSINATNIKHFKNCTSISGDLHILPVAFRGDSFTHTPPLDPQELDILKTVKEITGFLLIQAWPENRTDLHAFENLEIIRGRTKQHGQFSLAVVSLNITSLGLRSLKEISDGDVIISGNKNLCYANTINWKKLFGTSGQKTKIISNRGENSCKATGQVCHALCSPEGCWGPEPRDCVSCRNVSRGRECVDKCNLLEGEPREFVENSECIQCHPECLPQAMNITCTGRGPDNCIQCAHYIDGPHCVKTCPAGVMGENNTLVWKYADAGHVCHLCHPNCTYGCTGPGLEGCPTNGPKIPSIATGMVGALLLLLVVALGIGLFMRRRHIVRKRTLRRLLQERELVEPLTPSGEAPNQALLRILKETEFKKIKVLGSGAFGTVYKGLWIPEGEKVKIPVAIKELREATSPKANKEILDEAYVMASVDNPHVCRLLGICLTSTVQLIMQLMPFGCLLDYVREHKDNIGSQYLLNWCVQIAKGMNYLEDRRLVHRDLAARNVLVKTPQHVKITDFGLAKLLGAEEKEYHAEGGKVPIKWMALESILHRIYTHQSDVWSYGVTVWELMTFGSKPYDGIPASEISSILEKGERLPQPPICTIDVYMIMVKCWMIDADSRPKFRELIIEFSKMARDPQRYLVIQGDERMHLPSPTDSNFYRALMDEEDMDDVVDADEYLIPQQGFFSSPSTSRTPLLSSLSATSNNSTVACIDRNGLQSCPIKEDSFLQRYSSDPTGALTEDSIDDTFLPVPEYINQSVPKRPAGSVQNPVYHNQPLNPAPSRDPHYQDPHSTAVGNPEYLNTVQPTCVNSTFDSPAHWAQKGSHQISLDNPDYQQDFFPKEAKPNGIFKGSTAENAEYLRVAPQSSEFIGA
Chain of Epidermal growth factor receptor (Homo sapiens), P00533 [L858R,T790M] (P00533 whole entry T790M/L858R, looked up): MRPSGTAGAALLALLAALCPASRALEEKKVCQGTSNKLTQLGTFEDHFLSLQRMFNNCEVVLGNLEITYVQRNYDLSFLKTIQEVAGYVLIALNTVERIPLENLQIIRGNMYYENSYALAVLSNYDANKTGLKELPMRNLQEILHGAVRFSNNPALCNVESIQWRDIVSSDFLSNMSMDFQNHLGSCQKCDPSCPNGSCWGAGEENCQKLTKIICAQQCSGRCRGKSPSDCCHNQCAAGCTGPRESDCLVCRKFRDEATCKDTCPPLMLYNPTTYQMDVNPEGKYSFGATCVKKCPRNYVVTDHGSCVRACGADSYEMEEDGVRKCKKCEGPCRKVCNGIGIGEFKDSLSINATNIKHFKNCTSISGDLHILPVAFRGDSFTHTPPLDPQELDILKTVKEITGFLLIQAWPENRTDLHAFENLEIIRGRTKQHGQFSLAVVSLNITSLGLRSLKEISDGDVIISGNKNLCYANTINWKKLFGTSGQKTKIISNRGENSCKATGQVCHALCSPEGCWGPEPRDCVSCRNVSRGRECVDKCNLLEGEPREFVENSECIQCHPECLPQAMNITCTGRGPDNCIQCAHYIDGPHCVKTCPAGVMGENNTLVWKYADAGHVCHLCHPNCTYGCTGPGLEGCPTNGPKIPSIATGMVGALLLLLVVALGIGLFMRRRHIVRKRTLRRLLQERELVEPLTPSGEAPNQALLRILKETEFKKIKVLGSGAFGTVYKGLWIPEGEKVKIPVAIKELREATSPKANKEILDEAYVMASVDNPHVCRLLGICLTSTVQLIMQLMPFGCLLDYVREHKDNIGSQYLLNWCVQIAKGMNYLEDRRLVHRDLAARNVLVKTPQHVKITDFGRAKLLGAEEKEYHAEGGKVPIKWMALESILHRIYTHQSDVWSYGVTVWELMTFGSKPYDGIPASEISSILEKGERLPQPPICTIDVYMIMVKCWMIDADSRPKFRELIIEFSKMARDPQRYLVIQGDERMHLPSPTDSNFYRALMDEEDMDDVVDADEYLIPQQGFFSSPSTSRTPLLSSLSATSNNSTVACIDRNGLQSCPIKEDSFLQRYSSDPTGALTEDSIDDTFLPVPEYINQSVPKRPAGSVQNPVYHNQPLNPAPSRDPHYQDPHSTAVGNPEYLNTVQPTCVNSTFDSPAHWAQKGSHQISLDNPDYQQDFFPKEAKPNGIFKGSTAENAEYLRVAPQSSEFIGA
Chain of Ephrin type-A receptor 2 (Homo sapiens) (P29317 whole entry): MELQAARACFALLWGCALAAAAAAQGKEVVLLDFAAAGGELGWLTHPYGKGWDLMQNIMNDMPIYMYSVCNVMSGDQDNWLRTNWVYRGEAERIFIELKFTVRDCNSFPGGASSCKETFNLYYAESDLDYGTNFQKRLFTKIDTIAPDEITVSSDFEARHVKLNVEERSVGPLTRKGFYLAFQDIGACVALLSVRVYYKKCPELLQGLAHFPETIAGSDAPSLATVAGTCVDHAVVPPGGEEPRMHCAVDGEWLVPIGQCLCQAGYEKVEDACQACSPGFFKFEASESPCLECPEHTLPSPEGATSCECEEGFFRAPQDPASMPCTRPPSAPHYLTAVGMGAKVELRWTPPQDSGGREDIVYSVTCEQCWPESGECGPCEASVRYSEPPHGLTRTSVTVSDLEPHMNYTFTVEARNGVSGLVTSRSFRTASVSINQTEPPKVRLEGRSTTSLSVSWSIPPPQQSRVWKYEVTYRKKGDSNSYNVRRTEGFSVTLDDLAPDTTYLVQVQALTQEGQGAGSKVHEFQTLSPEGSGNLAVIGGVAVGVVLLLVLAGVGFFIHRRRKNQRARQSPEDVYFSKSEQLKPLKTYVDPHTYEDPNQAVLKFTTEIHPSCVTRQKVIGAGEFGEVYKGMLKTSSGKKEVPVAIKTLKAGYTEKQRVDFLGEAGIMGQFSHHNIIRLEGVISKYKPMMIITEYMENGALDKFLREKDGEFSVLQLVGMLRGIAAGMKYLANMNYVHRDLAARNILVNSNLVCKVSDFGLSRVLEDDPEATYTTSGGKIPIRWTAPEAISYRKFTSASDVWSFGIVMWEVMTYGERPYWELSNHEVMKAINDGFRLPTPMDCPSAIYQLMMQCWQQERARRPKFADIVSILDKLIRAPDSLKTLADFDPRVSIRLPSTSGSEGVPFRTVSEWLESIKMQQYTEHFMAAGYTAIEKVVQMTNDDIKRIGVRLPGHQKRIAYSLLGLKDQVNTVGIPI

As a reminder, the inhibition is the relative decrease from the control value, in per cent. With `NS(=O)(=O)c1ccc(N/N=C2\C(=O)Nc3ccc4ncccc4c32)cc1`, the inhibition in [1] is -0.36%; in assay [2], 1.77%; in assay [3], 5.28%; in assay [4], 1.99%; in [5], 9.56%; in assay [6], 5.42%. Further, the inhibition in [7] came to 12.4%; in assay [8], 8.83%; in [9], 31%; in [10], 8.06%; in [11] it was 29.1%; in assay [12] it was 2.75%. The inhibition is -3.76% in assay [13]; 2.29% in assay [14]; 13.2% in assay [15]; 1.33% in assay [16]; -2.88% in [17]; 11.4% in assay [18]. The inhibition was found to be 10.4% in assay [19] and 3.38% in assay [20].

For `CCn1cc(-c2ccnc3[nH]ccc23)c(-c2cccc(NC(=O)Nc3ccc(OCc4ccccc4)cc3)c2)n1`, the inhibition in [1] was -1.25%; in [2], 0.93%; in assay [3] it was -1.31%; in assay [4], 1.83%; in assay [5], 0.05%; in assay [6] it was 0.1%. Also, the inhibition is 1.02% in assay [7]; 0.23% in assay [8]; 3.4% in assay [9]; -2.33% in assay [10]; -2.78% in assay [11]; 0.02% in [12]. For the same compound, the inhibition in [13] was 0.9%; in assay [14] it was -1.27%; in assay [15], 3.47%; in [16], 2.85%; in assay [17] it was 2.75%; in assay [18], 9.5%. In addition, the inhibition in assay [19] amounted to 63.5%; in assay [20], 0.08%.

Consider `CCn1c(-c2nonc2N)nc2cnc(Oc3cccc(NC(=O)c4ccc(N(C)C)cc4)c3)cc21`, for which the inhibition in assay [1] is 0.52%; in assay [2], -1.54%; in assay [3] it was -0.4%; in [4] it was -2.08%; in assay [5], -3.39%; in [6] it was 2.26%. In addition, the inhibition was 4.01% in assay [7]; 4.68% in assay [8]; -0.31% in assay [9]; 5.07% in assay [10]; 7.72% in [11]; 4.18% in assay [12]. In addition, the inhibition in [13] is 3.26%; in [14] it was 0.67%; in assay [15] it was 0.71%; in assay [16] it was 1.13%; in [17], -0.18%; in assay [18] it was 8.23%. Moreover, the results for the inhibition in [19] and in assay [20] were 9.63% and 1.16%, respectively.

(Values after ChEMBL document CHEMBL1961873, “Compounds: GSK PKIS; Assays: Nanosyn kinase panel” (2012).)
